The sample as a whole holds a higher share of hits than the screen did.
Tgondii IFNg: T. gondii growth inhibition with IFN-gamma, primary screen, cell-based | hit rate 3.8% among 69,000 | Toxoplasma gondii growth in IFN-gamma-treated host cells; stronger effect = lower value | AID 1259416, 2018 | activity change, negative = inhibition, % (test concentration not listed); in the data active = activity change below about -70%, passing the limit was not always enough;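 also: host cells are HeLa cells infected with Toxoplasma gondii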
The depositor's hits bear a star; i = inactive; ! = not confirmed by another sample.

SMILES | Tgondii IFNg
CCCc1c(-c2nc(-c3ccc(C(C)(C)C)cc3)no2)cnn1-c1ccccc1 | -97*
CCN1C(=O)CCc2cc(NS(=O)(=O)c3c(C)cccc3Cl)ccc21 | -48
Cc1ccc(-c2cc(O)c3c(c2)CN(CC2CCCN2C)CCO3)s1 (configuration not stated) | -6
COc1ccc(Oc2cccc(Cl)c2CNC(=O)CSCC(=O)O)cc1 | 31
COc1ccccc1NC(=O)CSc1nc2ccccc2n1CC(=O)N1CCOCC1 | 6
CC(=O)Nc1ccc(NC(=O)C(=O)NCCc2sc(-c3ccccc3)nc2C)cc1 | 47
Cc1oc(-c2ccc(NC(=O)c3cccc(F)c3)cc2)nc1Cn1cccn1 | -87*
COc1ccc(-c2oc3cc(OC)c(OC)c(OC)c3c(=O)c2OC)cc1 | -8
CCc1ccc(-c2c(-c3ccccc3)ncn2CCS(C)(=O)=O)nc1 | 1
Cc1[nH]cnc1-c1nnc(SCC(=O)O)n1-c1ccccc1C(F)(F)F | 0
CCc1cn[nH]c1C1CCCN(C(=O)c2n[nH]c3ccc(C)cc23)C1 (configuration not stated) | 32
C[C@@H]1CN([C@H](C)CO)C(=O)CCCn2nncc2CO[C@H]1CN(C)CC1CCCCC1 | -99*
COCC(=O)N[C@H]1CN(Cc2scnc2C)C[C@H]2CCCO[C@H]21 | -81*
Cc1n[nH]c(C)c1N=Nc1cc(Cl)cc(Cl)c1 | -92*
C=C(C)COc1ccccc1C(=O)N(C)Cc1nc(-c2ccncc2)no1 | -13
Cc1ccc(/C=C2\SC(=O)NC2=S)o1 | -12
CC(C)n1cnc2c(N3CCOCC3)nc(C3CCN(C(=O)C4(C)CC4)CC3)cc21 | 2
Cn1ccnc1C1(O)CCN(C(=O)CC2CCCCC2)CC1 | -1
COC(=O)c1cc(CN2CCN(c3ncnc4ccccc34)CC2)cs1 | -55
CN1CC[C@@]2(CN(c3ncc(F)cn3)C[C@H]2c2ccccc2)C1=O | -1
CCc1nc(OCC(=O)Nc2cc(C)cc(C)c2)c2ccccc2n1 | -6
Cc1cc(C)n2nc(C(=O)N3CCCC4(C3)C(=O)Nc3ccccc34)cc2n1 (configuration not stated) | -25
CC(C)[C@H](Nc1nc(C2CCCC2)nc2c1cnn2C)C(N)=O | -1
COc1nccnc1-c1ccc2c(c1)OCO2 | 10
COc1ccccc1NC(=O)N1CCc2nc(-c3ccc(C)cc3)sc2C1 | 25
SMILES | Tgondii IFNg
Cc1cnc(CNC(=O)c2ccccc2C2CCNC2)cn1 (configuration not stated) | 63
CO[C@H]1COC[C@@H]1NC(=O)CCC(=O)Nc1ccccc1SC | 7
COc1ccc(C(=O)N(c2ccc(F)cc2)C2(C(=O)NCc3ccccc3)CCN(C(C)=O)CC2)cc1 | -5
Cc1ccc(NC(=O)N2CCC3(CC2)Nc2ccccc2-n2cccc23)cc1Cl | i
Cc1ccc(NC(=O)C2CCCCC2C(=O)O)cc1Cl (configuration not stated) | -4
Cc1ccc(NC(=O)c2c(O)c3cccnc3n(-c3ccc(F)cc3)c2=O)cc1F | 89
O=C(c1ccccc1)c1ccc2[nH]c(=S)[nH]c2c1 | -94*
CC(C)NC(=O)N1CCC2(CC2C(=O)N(C)Cc2ccccn2)C1 (configuration not stated) | -2
Cc1oc(-c2ccc(NC(=O)c3cc(F)ccc3Cl)cc2)nc1Cn1cccn1 | -92*
O=c1[nH]cnc2c1ncn2[C@@H]1O[C@H](CO)[C@@H](O)[C@H]1O | 9
Brc1ccc2[nH]c3c(Br)cc(Br)cc3c2c1 | 16
COc1ccc2c(c1)CCC1C2CCC2(C)C(=O)CCC12 (configuration not stated) | -14
Cc1ccc(CNc2nc(-c3nnc(-c4ccccc4)o3)nc3ccccc23)cc1 | 73
O=C1CN(C(=O)CSc2nc(C3CCCCC3)nc3ccccc23)c2ccccc2N1 | -98*
CCCN(c1ccc(F)cc1)c1nc(C(=O)OCC)nc2ccccc12 | -49
NC(=S)N/N=C/c1ncccc1N | -80*
CN(C)CCNC(=O)c1cc2c(s1)CCN2C(=O)C1CC1 | 2
Cc1ccc(-c2csnn2)cc1NC(=O)CCc1nc2cc(Cl)ccc2n1C | -8
CCn1c(C2CCCNC2)nn(CCC(=O)N2CCCC2)c1=O (configuration not stated) | 0
Cc1ccc(C)c(CNC(=O)c2nc(N3CCOCC3)c3ccccc3n2)c1 | -87*
CCS(=O)(=O)N1C[C@H]2CCCC(OCc3cccnc3)[C@@H]2C1 (some centres not stated) | -32
COCCN(C)c1nc(C2CCN(Cc3ccco3)CC2)cc2c1ncn2C(C)C | 12
COCCN1C(=O)CCc2cc(NS(=O)(=O)c3cccc(F)c3)ccc21 | 26
CCc1cc(-c2cccc3ccnn23)nc(N2CCOCC2)n1 | 22
CO[C@@H]1CN(C)C(=O)c2cc(NC(=O)C3CCCCC3)ccc2OC[C@@H](C)N(Cc2cccnc2)C[C@H]1C | 1
SMILES | Tgondii IFNg
O=C(c1ccc2[nH]c3c(c2c1)CCCC3)N1Cc2cnn(CCO)c2C1 | 22
O=c1[nH]c2cc(Cl)c(Cl)c([N+](=O)[O-])c2[nH]c1=O | 17
COc1cccc(CN(C)Cc2nc3ccc(C)cc3[nH]2)c1O | 5
Cc1ccc2c(C)c(C(=O)NCCCc3cn[nH]c3)oc2c1 | 48
COc1ccc(S(=O)(=O)NCCc2csc(-c3ccc(Cl)cc3)n2)cc1C | -53
CCC(=O)Oc1ccc(C(=O)Nc2ccc([N+](=O)[O-])cc2)cc1 | 110
Cc1ccc(S(=O)(=O)NCCc2csc(-c3ccc(F)cc3)n2)cc1 | -38
O=c1cc(CN2CCCC2)nc2n1CCCN(Cc1ccc(F)cc1)C2 | -12
C=CCn1c(SCc2ccccn2)nc2c([nH]c3ccccc32)c1=O | 30
COc1ccc(NC(=O)c2nnn(Cc3nc(-c4cccc(Cl)c4)oc3C)c2C)cc1 | -110*
Cc1ccc2c(c1C)-n1cccc1C1(CCN(C(=O)c3ccc(C#N)cc3)CC1)N2 | 42
Cc1cccc(-c2nnc(-c3nc(NCCN4CCCC4)c4ccccc4n3)o2)c1 | -90*
Cc1ccc(C(=O)N2CC[C@@H]3[C@H]2CCN3S(C)(=O)=O)cn1 | 0
CN1c2ccc(C3=CCCCC3)cc2[C@@H]2[C@@H](CCN2C(=O)c2ccccc2F)[C@@H]1CO | -76*
COc1ccc(-c2nc(Cc3noc(-c4cccc(OC)c4)n3)c(C)o2)cc1 | 80
CC(C)N(C)[C@H]1c2ccccc2[C@H]2CN(Cc3ccsc3)C[C@H]21 | 140
